The panel holds about 79,000 compounds, 15% with a hit somewhere; the sample as a whole holds those more often. Active and inactive are the calls of the source. Rule as the data show it: active = growth inhibition above about 70%; inactive = the rest.
Columns and labels:
[1] = NCI Yeast Anticancer Drug Screen. Data for the wt1 strain (AID 149);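 also: 0% = growth of vehicle-treated wt1 cultures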; details: S. cerevisiae wt1 strain (SPY 50644) growth inhibition, stronger effect = higher value
How it was run: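 Growth inhibition read against vehicle controls after compound exposure of the wt1 yeast strain.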

[2] = NCI Yeast Anticancer Drug Screen. Data for the rad50EPP+ strain (AID 151);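 also: 0% = growth of vehicle-treated control cultures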; details: S. cerevisiae rad50 mutant strain, stronger effect = higher value
How it was run: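 In this screen, rad50EPP+ yeast were exposed to compounds. Growth inhibition was scored against vehicle-treated controls.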

[3] = NCI Yeast Anticancer Drug Screen. Data for the rad50 strain (AID 155);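 also: 0% = growth of vehicle-only cultures of the same strain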; details: S. cerevisiae rad50 strain growth inhibition, stronger effect = higher value
How it was run: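 Readout: growth inhibition relative to vehicle-treated cultures. Compound exposure was carried out in a genetically defined yeast strain deficient in DNA damage repair.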

[4] = NCI Yeast Anticancer Drug Screen. Data for the mec2-1 strain (AID 157); details: S. cerevisiae mec2-1 strain, stronger effect = higher value
How it was run: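 Vehicle-treated cultures served as reference for growth inhibition of compound-exposed mec2-1 yeast.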

[5] = NCI Yeast Anticancer Drug Screen. Data for the rad14 strain (AID 159);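 also: 0% = growth of vehicle-treated control cultures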; details: S. cerevisiae rad14 strain growth inhibition, stronger effect = higher value
How it was run: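 Growth inhibition vs vehicle controls; genetically altered yeast strain (DNA damage repair defect) treated with test compounds.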

[6] = NCI Yeast Anticancer Drug Screen. Data for the sgs1 mgt1 strain (AID 161);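 also: 0% = growth of cultures given vehicle only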; details: S. cerevisiae sgs1 mgt1 strain, stronger effect = higher value
How it was run: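 Read-out: growth inhibition vs vehicle controls. Cells: mutant yeast strain deficient in DNA damage repair.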

[7] = NCI Yeast Anticancer Drug Screen. Data for the CLN2oe strain (AID 163);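 also: 0% = growth of vehicle-only control cultures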; details: S. cerevisiae CLN2oe strain, stronger effect = higher value
How it was run: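 Inhibition relative to vehicle-treated yeast is reported. Cells: strain with genetic alteration in cell-cycle control, grown with compound.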

[8] = NCI Yeast Anticancer Drug Screen. Data for the cln2 rad14 strain (AID 165);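 also: 0% = growth equal to vehicle treated cultures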; details: S. cerevisiae cln2 rad14 strain, stronger effect = higher value
How it was run: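 Each compound was tested on cln2 rad14 yeast. Inhibition of growth was calculated against vehicle-exposed controls.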

[9] = NCI Yeast Anticancer Drug Screen. Data for the bub3 strain (AID 167); details: S. cerevisiae bub3 mutant strain, stronger effect = higher value
How it was run: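 Readout: yeast growth inhibition, expressed relative to vehicle-only wells. The test organism is a mutant strain from a panel with lesions in DNA repair or checkpoint genes.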

[10] = NCI Yeast Anticancer Drug Screen. Data for the wt2 strain (AID 169);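 also: 0% = growth of vehicle-treated yeast cultures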; details: S. cerevisiae wt2 strain growth inhibition, stronger effect = higher value
How it was run: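 Inhibition of yeast growth was determined after compound treatment, normalised to controls receiving only vehicle.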

[11] = NCI Yeast Anticancer Drug Screen. Data for the mlh1 strain (AID 171);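 also: 0% = growth of vehicle-treated control cultures of the same strain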; details: S. cerevisiae mlh1 strain growth inhibition, stronger effect = higher value
How it was run: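 Vehicle-normalised growth inhibition of a repair- or checkpoint-altered yeast strain following compound treatment.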

[12] = NCI Yeast Anticancer Drug Screen. Data for the sgs1 strain (AID 173);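 also: 0% = growth of vehicle-only control cultures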; details: S. cerevisiae sgs1 mutant, stronger effect = higher value
How it was run: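 Screen format: yeast with repair or checkpoint alterations, compound exposure, growth read relative to vehicle.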

[13] = NCI Yeast Anticancer Drug Screen. Data for the mlh1 rad18 strain (AID 175); details: S. cerevisiae mlh1 rad18 strain growth inhibition, stronger effect = higher value
How it was run: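 Vehicle-treated cultures served as the reference for growth inhibition in a yeast strain carrying DNA damage repair alterations exposed to each compound.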

[14] = NCI Yeast Anticancer Drug Screen. Data for the rad18 strain (AID 177); details: S. cerevisiae rad18 mutant growth inhibition, stronger effect = higher value
How it was run: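 Test articles were incubated with altered yeast defective in DNA damage repair. Results are given as inhibition of growth versus vehicle.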

[15] = at 5.0 µM (retest, dose inferred, filed as 0.5)
[16] = at 50.0 µM (retest, dose inferred, filed as 5.0)

Measured: growth inhibition

c1cc2ccc3cc4ncccc4c4ccc(c1)c2c34
inactive: [1]; at 1.2 µM -2% | [1]; at 3.7 µM 3% | [1]; at 11.0 µM 9% | [1]; at 33.0 µM 54% | [2]; at 1.2 µM 8% | [2]; at 3.7 µM 35% | [3]; at 1.2 µM 2% | [3]; at 3.7 µM 13% | [4]; at 1.2 µM -2% | [4]; at 3.7 µM 1% | [4]; [15] 23% | [4]; at 11.0 µM 13% | [4]; at 33.0 µM 65% | [5]; at 1.2 µM 1% | [5]; at 3.7 µM 7% | [5]; at 11.0 µM 20% | [5]; at 33.0 µM 68% | [6]; [15] 34% | [7]; at 1.2 µM -3% | [7]; at 3.7 µM -3% | [7]; at 11.0 µM 1% | [7]; at 33.0 µM 21% | [7]; at 100.0 µM 65% | [8]; [15] 15% | [9]; at 1.2 µM -2% | [9]; at 3.7 µM 1% | [9]; [15] 27% | [9]; at 11.0 µM 36% | [10]; at 1.2 µM 0% | [10]; at 3.7 µM 0% | [10]; at 11.0 µM 15% | [10]; at 33.0 µM 53% | [11]; at 1.2 µM -2% | [11]; at 3.7 µM 0% | [11]; at 11.0 µM 22% | [12]; at 1.2 µM -2% | [12]; at 3.7 µM 0% | [12]; at 11.0 µM 25% | [13]; [15] 32% | [14]; at 1.2 µM 4% | [14]; at 3.7 µM 7% | [14]; at 11.0 µM 35%
active: [1]; at 100.0 µM 75% | [2]; at 11.0 µM 73% | [2]; at 33.0 µM 92% | [2]; at 100.0 µM 92% | [3]; [15] 74% | [3]; at 11.0 µM 70% | [3]; at 33.0 µM 93% | [3]; [16] 96% | [3]; at 50.0 µM 97.9% | [3]; at 100.0 µM 93% | [4]; [16] 97% | [4]; at 50.0 µM 97.5% | [4]; at 100.0 µM 82% | [5]; at 100.0 µM 79% | [6]; [16] 93% | [6]; at 50.0 µM 98.2% | [8]; [16] 90% | [8]; at 50.0 µM 92.3% | [9]; at 33.0 µM 84% | [9]; [16] 96% | [9]; at 50.0 µM 98.9% | [9]; at 100.0 µM 90% | [10]; at 100.0 µM 85% | [11]; at 33.0 µM 83% | [11]; at 100.0 µM 88% | [12]; at 33.0 µM 83% | [12]; at 100.0 µM 85% | [13]; [16] 97% | [13]; at 50.0 µM 97.8% | [14]; at 33.0 µM 87% | [14]; at 100.0 µM 90%

Reference: PubChem BioAssay (NCI)
